Among the data in PubChem BioAssay (NCI) are growth values, retold here.

The panel holds about 83,000 compounds, 20% with a hit somewhere; the sample as a whole holds those more often.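 96-well plates, one dose, 48 hours. Percent growth reported; active if below 10.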 A number with no mark means an inactive call. Active and inactive are the calls of the source.

What all share (assay): NCI-60 one-dose screen, 48 h (100 = growth as untreated, 0 = no growth, -100 = all killed)
What all share (conditions): 10 µM unless noted

Test [1] has as its system DU-145 prostate.
Test [2] has as its system K-562 leukemia.
Test [3] has as its system MALME-3M melanoma.
The test system of test [4] is MDA-MB-231 breast.
Test [5] relates to RXF 393 renal.
Test [6] has as its system SF-268 CNS.
The subject of test [7] is SF-295 CNS.
For test [8], the system named is SF-539 CNS.
Test [9] concerns UACC-257 melanoma.
Test [10] relates to M14 melanoma.
For test [11], the system named is HCT-15 colon.
Test [12] deals with HT29 colon.
Test [13] concerns SNB-75 CNS.
In test [14] the test system is SNB-19 CNS.
Test [15] deals with U251 CNS.
Test [16] concerns PC-3 prostate.
Test [17] deals with SK-MEL-5 melanoma.
Test [18] concerns UACC-62 melanoma.
The test system of test [19] is LOX IMVI melanoma.
For test [20], the system named is SK-MEL-28 melanoma.

Turning to `Cn1ncc2c(Nc3ccc(O)cc3)nc(Cl)nc21`, the growth was 113% in test [1]; 90.5% in test [2]; 128% in [3]; 93.7% in [4]; 96% in test [5]; 97.7% in test [6]. Besides, the growth is 109% in test [7]; 96.6% in [8]; 105% in [9]; 111% in [10]; 97% in test [11]; 102% in test [12]. Besides, the growth in [13] is 95%; in test [14] it was 106%; in test [15], 99.3%; in [16], 119%; in [17], 100%; in test [18], 82.6%. The growth in test [19] was 95.7%; in [20], 114%.
Regarding `CCOC(=O)COc1ccc2c(c1)O/C(=C\c1ccc(O)cc1)C2=O`, the growth is 106% in test [1]; 106% in [2]; 102% in test [3]; 117% in test [4]; 114% in [5]; 94.2% in test [6]. The growth in test [7] is 101%; in test [8], 102%; in test [9], 105%; in test [10], 103%; in [11], 101%; in test [12], 108%. Besides, the growth in test [13] is 87.7%; in test [14], 102%; in [15], 107%; in test [16], 112%; in test [17], 102%; in test [18], 98.9%. For the same molecule, the growth in [19] is 97.9%; in [20], 106%.
For the molecule `C#C[C@]1(O)CC[C@H]2[C@@H]3CC=C4c5nc(Nc6ccc(OC)cc6OC)sc5CC[C@]4(C)[C@H]3CC[C@@]21C`, the growth was 39% in [1]; 6.12% (active) in test [2]; -21.8% (active) in [3]; 1.72% (active) in test [4]; -60% (active) in test [5]; 4.95% (active) in [6]. The growth is -66.3% (active) in test [7]; -59.5% (active) in test [8]; -20.3% (active) in test [9]; -41.4% (active) in [10]; -39.1% (active) in test [11]; -12.8% (active) in test [12]. Moreover, the growth is -53.6% (active) in test [13]; 31.2% in test [14]; -2.51% (active) in test [15]; -3.17% (active) in [16]; -92.2% (active) in test [17]; -36.8% (active) in [18]. Besides, the growth in [19] is -78.3% (active); in [20], -49.1% (active).
For the molecule `COc1ccc(C=C2c3ccccc3-c3ccccc32)cc1`, the growth is 84.6% in test [1]; 18.8% in test [2]; 63.5% in [3]; 59.2% in test [4]; 54.5% in [5]; 53.8% in [6]. In addition, the growth was 31.7% in test [7]; 43.7% in [8]; 52.3% in [9]; 30% in test [10]; 25.8% in test [11]; 13.7% in [12]. In addition, the growth in test [13] was 43.3%; in test [14], 51.4%; in test [15], 34.8%; in test [16], 63.6%; in test [17], 60.3%; in test [18], 23.6%. The values for the growth in test [19] and in test [20] were 41.3% and 64.9%, respectively.
As to `Nc1ccc(Cl)c([N+](=O)[O-])c1`, the growth is 107% in [1]; 84.6% in test [2]; 119% in test [3]; 107% in test [4]; 109% in [5]; 96.7% in test [6]. Besides, the growth in test [7] was 96.7%; in test [8], 101%; in test [9] it was 95.1%; in test [10] it was 95.7%; in [11], 87.8%; in test [12], 106%. The growth in [13] was 89.3%; in [14], 108%; in test [15] it was 99.1%; in test [16], 88.3%; in [17], 97.6%; in test [18], 80.1%. In addition, the growth was 66.9% in test [19] and 100% in test [20].
As to `COCCCNc1nc(NC(=O)c2cc(OC)cc(OC)c2)cc(-c2cccnc2)n1`, the growth in [1] is 101%; in [2] it was 86.1%; in test [3], 112%; in [4] it was 69.1%; in test [5], 97.7%; in [6], 100%. Further, the growth in test [7] was 100%; in test [8], 88.9%; in [9], 106%; in [10], 107%; in test [11], 90.3%; in test [12], 95.5%. Further, the growth in [13] is 73.1%; in [14], 98.3%; in test [15], 96.8%; in test [16] it was 87.3%; in [17], 72.4%; in test [18] it was 111%. Also, the growth in test [19] was 94.5%; in test [20], 105%.
Turning to `CC(C)C1=NOC(=O)C1=Cc1cn(-c2ccccc2)nc1-c1ccc(Cl)cc1`, the growth in [1] is 94.3%; in test [2] it was 42.8%; in [3], 93.2%; in test [4], 97%; in [5], 58.2%; in test [6], 99.3%. The growth in test [7] was 96.9%; in test [8], 75.9%; in [9] it was 105%; in test [10] it was 76.4%; in test [11], 64.9%; in [12] it was 67.9%. Moreover, the growth in test [13] is 83.8%; in test [14], 86%; in test [15], 71.1%; in test [16], 78.7%; in test [17], 83.2%; in test [18], 75.6%. Moreover, the values for the growth in [19] and in test [20] were 6.02% (active) and 84.9%, respectively.
As for `CC(=O)Nc1ccc(C=Nc2ccc3ccccc3c2)cc1`, the growth was 112% in test [1]; 105% in test [2]; 111% in test [3]; 109% in [4]; 108% in test [5]; 105% in test [6]. In addition, the growth in test [7] is 119%; in test [8], 107%; in test [9] it was 103%; in test [10] it was 97%; in [11], 105%; in [12], 105%. Also, the growth is 77.7% in [13]; 92.9% in test [14]; 113% in [15]; 96.5% in test [16]; 99.6% in [17]; 97.2% in test [18]. In addition, the growth in test [19] was 114%; in test [20], 108%.
